# SSB-PriA inh – inhibitors of Klebsiella pneumoniae PriA binding to SSB C-terminal tail; AlphaScreen SSBct-PriA binding, biotinylated peptide; inhibition, % at 33 µM; 0.6% of 430,000 active; AID 1272365; in the data active means inhibition mostly above about 37%, no sharp cut-off; inactive means mostly below about 20%;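 further: plate controls were negative control peptide for no effect and reference peptide for full effect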
# MazEF act – MazEF (E. coli) toxin RNase activation; P0AE70; 0.32% of 350,000 active; FAM/BHQ RNA-DNA oligo cleavage fluorescence, 5 h; activation, % at 20 µM; in the data active means activation above about 50%
# Target sequence (P0AE70 whole entry, looked up): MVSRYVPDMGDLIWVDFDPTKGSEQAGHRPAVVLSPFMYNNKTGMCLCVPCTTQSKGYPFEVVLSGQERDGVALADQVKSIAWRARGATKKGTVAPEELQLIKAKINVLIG
# Yp Topo-I inh – inhibitors of Yersinia pestis topoisomerase I | Y. pestis Topo-I cleavage product accumulation, plate reader | activity, % at 10 µM | 0.064% of 360,000 active; in the data active means activity above about 50%, passing the limit was not always enough; inconclusive means no clear call, values can overlap the other calls
# 3CLpro inhibitor – SARS-CoV 3CLpro protease inhibition. P0C6X7. recombinant SARS-CoV 3CLpro, quenched FRET peptide cleavage. inhibition, % at 6 µM. 0.14% of 290,000 active. AID 1706; in the data active means inhibition above about 12%
# * = called active by the depositor; ? = inconclusive; . = no result shown; + = active, no number. Most compounds without a hit are left out; they make up all but 0.9% or so of the library.
SMILES,SSB-PriA inh,MazEF act,Yp Topo-I inh,3CLpro inhibitor
O=C(NCC1COC2(CCCC2)O1)C(=O)Nc1ccc2c(c1)OCO2 (configuration not stated),6.0,.,.,.
Cc1cccc(C)c1NC(=O)C(=O)NC[C@@H](c1cccc2ccccc12)N1CCCC1,10.0,.,.,.
Cc1ccc(NC(=O)C(NC2CCCc3ccccc32)c2ccccc2)c([N+](=O)[O-])c1 (configuration not stated),45.7*,-0.2,2.8,0.5
Cc1ccc(C)c(NC(=S)Nc2ncccc2C)c1,39.6*,-2.1,3.9,1.8
C#CCn1c(=NC(=O)c2ccccc2Cl)sc2ccccc21,-9.0,.,.,.
O=C(COc1ccc2cc(Br)ccc2c1Br)N1CCOCC1,0.7,0.5,53.1*,-2.0
COc1ccc(-c2nc(CN3CCN(Cc4cccc(F)c4)CC3)c(C)o2)cc1,11.3,-3.3,54.8*,1.4
Cc1ccc(NC(=O)C(=O)c2c[nH]c3ccccc23)cc1,-3.9,9.6,-5.2,7.5
CCS(=O)(=O)NCC(c1ccc2c(c1)OCO2)N1CCN(c2ccccc2F)CC1 (configuration not stated),3.0,.,.,.
COC(=O)CC1(C(=O)OC)Nc2cc(Cl)c(Cl)cc2S(=O)(=O)N1O (configuration not stated),.,122.6*,6.1,.
O=C(Cn1nc(C2CC2)c2cnn(-c3cccc(Cl)c3)c2c1=O)NCc1ccco1,2.0,.,.,.
CCc1cc2cc3c(cc2nc1SCC(=O)Nc1nnc(C)s1)OCCO3,-18.3,-14.9,4.8,0.8
O=C(Cc1ccccc1)Nc1ccc(Nc2ccc(-n3cccn3)nn2)cc1,52.0*,.,.,.
O=C(CN1CCN(Cc2ccc3c(c2)OCO3)CC1)Nc1ccc(F)cc1,-1.2,3.0,6.8,0.2
Cc1ccc(NC(=O)CC2S/C(=N/N=C/C=C/c3ccccc3)NC2=O)cc1Cl (configuration not stated),.,54.8*,-0.5,0.3
CCN(CC)S(=O)(=O)c1ccc(C(=O)Nc2nnc(SCC(=O)Nc3nccs3)s2)cc1,4.0,.,.,.
Cc1cc2cc(CNC(=S)NC3CCCCC3)ccc2n1C,58.8*,10.7,4.1,-4.0
O=c1[nH]c(O)c(C=C2C=NN=C2c2ccccc2)c(=O)[nH]1,-8.2,.,.,.
Cc1cc(=O)oc2c1c(C)nn2-c1nn[nH]n1,58.3*,-7.8,-0.9,-1.7
Cc1cccc(-n2cnc(C(=O)NNC(=S)Nc3ccc(Cl)cc3)c2)n1,80.0*,-2.6,-5.0,0.3
Cc1ccc(NC(=O)NCCn2ccnc2-c2ncccn2)cc1C,97.0*,.,.,.
O=C(Cc1ccc(F)cc1)NCCn1ncc2c(=O)n(Cc3cccc(Cl)c3)cnc21,8.0,.,.,.
CCOC(=O)C1CCN(c2nc3ccccc3nc2C(C#N)C(=O)OC(C)C)CC1 (configuration not stated),-14.2,351.3*,-3.8,0.1
CC(C)CN(C(=O)COC(=O)c1c2c(nc3ccccc13)CCC2)c1c(N)n(Cc2ccccc2)c(=O)[nH]c1=O,20.5,0.0,59.9*,1.1
CC1CCN(c2ccc(C(=O)Nc3ccc4c(c3)OCO4)cc2[N+](=O)[O-])CC1,39.1*,3.3,6.4,2.4
SMILES,SSB-PriA inh,MazEF act,Yp Topo-I inh,3CLpro inhibitor
N=c1c(C(=O)NCc2ccco2)cc2c(=O)n3ccccc3nc2n1Cc1ccc(Cl)cc1,-2.7,-16.4,-7.7,-5.4
COc1ccc(NC(=O)C(=O)NCC2CCN(Cc3ccco3)CC2)cc1OC,-10.0,.,.,.
Cc1ccc(O)c(N=Nc2ccc(S(=O)(=O)N3CCOCC3)cc2)c1,39.0*,4.0,4.3,2.6
CN1CCN(c2ccc([N+](=O)[O-])c(N3CCCCC3)c2)CC1,0.6,-6.0,-7.9,-4.0
CCC(=O)Oc1ccc2c(c1)O/C(=C\c1ccco1)C2=O,-7.0,691.1*,-3.1,-4.0
O=C(Cc1ccc(F)cc1)Nc1ccc2c(c1)CC(=O)N2,-3.0,.,.,.
O=C(CNCc1ccccn1)Nc1cc(S(=O)(=O)N2CCCCC2)ccc1Cl,40.5*,-7.8,-4.4,-0.7
C=CCn1c(C)cc(C(=O)CN2NS(=O)(=O)c3ccccc3C2=O)c1C,-10.7,57.3*,-1.7,3.9
Cc1cc(=O)oc2cc(NC(=O)c3cc(F)ccc3F)ccc12,-6.3,9.6,6.9,.
O=C(Nc1ccccc1-c1ccccc1)Nc1c[nH]c2ccccc12,-15.0,.,.,.
O=C(Nc1c2c(nn1-c1ccc(Cl)cc1)CS(=O)(=O)C2)c1ccc2c(c1)OCO2,-13.4,-3.0,-9.1,0.0
Cc1ccc2nc3sc(C(=O)Nc4cccnc4)cc3c(=O)n2c1,-17.0,.,.,.
O=C(Oc1cccc2c(OC(=O)N3CCOCC3)cccc12)N1CCOCC1,-9.7,4.5,7.8,-8.3
Cc1ccc(S(=O)(=O)N2CCOCC2)cc1NC(=O)CNCc1ccccn1,43.8*,2.6,0.7,-4.3
COCCNC(=S)NNC(=O)c1ccccn1,156.0*,.,.,.
C=CCSc1nnc(-c2cccc3ccccc23)o1,88.6*,-4.3,-5.2,.
CN(C)S(=O)(=O)c1ccc(C(=O)Nc2nnc(-c3ccc4c(c3)CCCC4)o2)cc1,-8.8,5.7,2.9,-0.2
CCCN1CCCc2cc(CCNS(=O)(=O)c3ccc(F)cc3F)ccc21,78.5*,.,.,.
O=C(Nc1ccc(Nc2ccccc2)cc1)C(=O)c1c[nH]c2ccccc12,48.0*,.,.,.
Cc1c(N=C2N=C(NC(=O)Nc3ccc(Cl)cc3)c3ccccc32)c(=O)n(-c2ccccc2)n1C,11.8,87.7*,3.5,-1.3
CCn1nc([N+](=O)[O-])c(C(C#N)c2nc3cc(C(F)(F)F)ccc3s2)c(Cl)c1=O (configuration not stated),73.3*,-3.3,-11.3,3.8
O=[N+]([O-])c1cc(S(=O)(=O)Nc2ccccc2)ccc1N1CCN(c2ccc(O)cc2)CC1,42.9*,2.0,-19.8,0.2
Cc1ccccc1-n1c(SCc2c(C)noc2C)nnc1-c1ccncc1,6.7,2.2,6.8,0.7
CC(C)CN(C(=O)COC(=O)c1cc(=O)[nH]c2ccccc12)c1c(N)n(Cc2ccccc2)c(=O)[nH]c1=O,0.3,10.4,21.2,.
CCOc1ccccc1NC(=O)C(=O)NCC(c1ccc2c(c1)CCCN2C)N1CCCC1 (configuration not stated),58.0,.,.,.
SMILES,SSB-PriA inh,MazEF act,Yp Topo-I inh,3CLpro inhibitor
CCOc1cc(N(CC)CC)ccc1/C=C(/C#N)c1nc2ccccc2[nH]1,-5.4,132.0*,-8.5,-13.6
CC(=O)c1ccc2c(c1)C1C(Cl)C(Sc3ccccc3[N+](=O)[O-])CC1C(C(=O)O)N2 (configuration not stated),46.4*,-7.4,-28.1,-6.5
O=C(CSCc1ccccc1)NCc1cc(-c2cc3ccccc3o2)on1,-18.0,.,.,.
C=CCn1cc(/C=C/c2cc[n+](C)cc2)c2ccccc21,-7.7,70.0*,-2.9,-13.1
COc1ccc(-c2coc3c4c(ccc3c2=O)OCN(c2ccc(F)cc2F)C4)cc1OC,-8.0,.,.,.
Cc1ccccc1C(=O)Oc1cc(N)n(S(C)(=O)=O)n1,-9.9,11.0,-14.7,0.5
Cc1cc(OCCn2nc(C(=O)O)c3ccccc3c2=O)ccc1C(C)C,0.3,-15.8,83.2*,5.9
Cc1ccc(C)c(N2CCN(S(=O)(=O)CCOc3ccccc3)CC2)c1,-2.0,.,.,.
Cc1cccc(C(=O)OCc2cc3ccccc3[nH]c2=O)c1,-15.0,77.1*,31.8,3.4
Cc1cc2cc(CNC(=S)NCc3ccccc3)ccc2[nH]1,47.2,.,.,.
Cc1cc(C)cc(NC(=S)NCc2ccc3c(c2)cc(C)n3C)c1,60.5,.,.,.
O=C(Nc1ccc2sccc2c1)c1ccc([N+](=O)[O-])s1,46.0*,.,.,.
COc1ccc(-c2noc(-c3ccc(CSc4ccccc4)o3)n2)cc1,-8.0,.,.,.
O=C(CSc1cccc2cccnc12)Nc1cc(C(=O)O)cc(C(=O)O)c1,75.3*,3.3,2.1,5.3
O=C(NNC(=S)Nc1ccc(Br)cc1)c1ccc(N2CCOCC2)c([N+](=O)[O-])c1,7.3,-5.5,0.1,0.6
O=C1NC(=S)S/C1=C/c1ccc(OC(=O)c2ccco2)cc1,-5.8,74.3*,2.4,5.2

# Assay outcomes (PubChem BioAssay)
